Our source for the sensor-assay potency score (higher = more potent) values is the OligoGym collection.

Targets include GPR89B; GPS1; GRHL3; HBB; HBA1; HBA2; HAX1.
What all share (assay): pooled miR-30 sensor sort-seq; sequence = guide strand
Holding throughout (details): shRNA
Note: reference of the scale not given here.

In the assay with GPR89B, TCAGCTACCATAGACATCTCTT came in with a sensor-assay potency score (higher = more potent) of 0.143.

As to TACTGTTCCAGATCCAGGCTGG, the sensor-assay potency score (higher = more potent) with GPS1 is 0.176.

As to TTTAGCAGCCGCACAGACCTGA, the sensor-assay potency score (higher = more potent) with GRHL3 is -0.237.

With TCACTCAGTGTGGCAAAGGTGC, the sensor-assay potency score (higher = more potent) with HBB was -1.09.

As to AAGACCACGGGGGTACGGGTGC, the sensor-assay potency score (higher = more potent) with HBA1 was -0.867.

TATTCAAAGACCAGGAAGGGCC yielded a sensor-assay potency score (higher = more potent) with HBA2 of -0.938.

In turn, TTAGTGATCTTGGTCACAGAGA displayed a sensor-assay potency score (higher = more potent) with HAX1 of -0.982.

TTATCGTGGAAACGTATCCCTC: the sensor-assay potency score (higher = more potent) with HAX1 was -1.22.

The sequence TTTGCCAAAGTGATGGGCCAGC gave a sensor-assay potency score (higher = more potent) in the assay with HBB of -0.758.

As to AGACCAGGAAGGGCCGGTGCAA, in the assay with HBA2, the sensor-assay potency score (higher = more potent) is -1.65.

TGGCTTAGGAGCTTGAAGTTGA came in with a sensor-assay potency score (higher = more potent) with HBA2 of -0.42.

In turn, TGCTATTGAAATCTCGTACTAG had a sensor-assay potency score (higher = more potent) with HAX1 of 0.119.

AAGTTGACCGGGTCCACCCGAA: the sensor-assay potency score (higher = more potent) with HBA2 was -0.435.

For ACCACGGGGGTACGGGTGCAGG, the sensor-assay potency score (higher = more potent) in the assay with HBA1 is -2.46.

As for TCAAAGACCAGGAAGGGCCGGT, in the assay with HBA2, the sensor-assay potency score (higher = more potent) came out at 0.259.

In the assay with HBA2, TGCAAGGAGGGGAGGAGGGCCC gave a sensor-assay potency score (higher = more potent) of -1.68.

Consider TTCAAAGACCAGGAAGGGCCGG, for which the sensor-assay potency score (higher = more potent) in the assay with HBA2 was -0.416.

For ACGGGGGTACGGGTGCAGGAAG, in the assay with HBA1, the sensor-assay potency score (higher = more potent) is -2.14.

As for AGGAAGGGCCGGTGCAAGGAGG, the sensor-assay potency score (higher = more potent) with HBA2 was -2.16.

Take AAGACCAGGAAGGGCCGGTGCA: the sensor-assay potency score (higher = more potent) with HBA2 was -1.15.

In turn, TTATTCAAAGACCAGGAAGGGC showed a sensor-assay potency score (higher = more potent) in the assay with HBA2 of -1.06.

In the assay with HAX1, TTGGTCACAGAGATGCTCTTGA showed a sensor-assay potency score (higher = more potent) of 0.864.

ACTTCTTGCATCACTCTCCAAG had a sensor-assay potency score (higher = more potent) with HAX1 of -1.46.

Sequence TTCAAAGACCACGGGGGTACGG came in with a sensor-assay potency score (higher = more potent) in the assay with HBA1 of -1.1.

Turning to TATTGAAATCTCGTACTAGGTC, the sensor-assay potency score (higher = more potent) in the assay with HAX1 is -0.361.

Regarding TACGGGTGCAGGAAGGGGAGGA, in the assay with HBA1, the sensor-assay potency score (higher = more potent) was -0.675.

Consider TTGGGAGGCCCAGCGGGCAGGA, for which the sensor-assay potency score (higher = more potent) with HBA2 is -2.

On to AAAGACCACGGGGGTACGGGTG, for which the sensor-assay potency score (higher = more potent) with HBA1 was -1.54.

Regarding TCACTGTCCACCACAGTCCGGC, the sensor-assay potency score (higher = more potent) with HAX1 is -0.474.

Regarding TAGACCACCAGCAGCCTGCCCA, the sensor-assay potency score (higher = more potent) with HBB is -0.865.

Turning to TTACTGTAGTCTCTGTCCGGCC, in the assay with HAX1, the sensor-assay potency score (higher = more potent) is -0.884.

Regarding AGGGCCGGTGCAAGGAGGGGAG, the sensor-assay potency score (higher = more potent) in the assay with HBA2 is -1.98.

Regarding TACTAGGTCATCAAAGCCGAAG, the sensor-assay potency score (higher = more potent) with HAX1 was -1.1.

With AAGGGCCGGTGCAAGGAGGGGA, the sensor-assay potency score (higher = more potent) in the assay with HBA2 was -0.735.

On to CAGGAAGGGGAGGAGGGGCTGG, for which, in the assay with HBA1, the sensor-assay potency score (higher = more potent) was -1.95.

For TCAAAGACCACGGGGGTACGGG, the sensor-assay potency score (higher = more potent) with HBA1 was -0.714.
